# SMN2 splice up: qHTS Assay for Enhancers of SMN2 Splice Variant Expression. HEK293 SMN2-luciferase splicing reporter, luminescence, 30-36 h. Potency, µM (doses to about 46.1 µM), without a hit: top-dose activity change, positive = activation, hits mostly activators. 210,000 compounds, 2.8% hits. AID 1458, 2008; also: % of control where 0% means no effect; nearly all actives have a fitted effect of over 55% in size
#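 HEK293 cells carry an SMN2 minigene-luciferase reporter in which exon 7 inclusion puts luciferase in frame. Cells were seeded at 2000 cells/well, attached for 10-12 hours, then exposed to compounds for 30-36 hours at 37C before ONE-Glo luminescence.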
# NPC1 promoter act: qHTS Assay for NPC1 Promoter Activators | Potency, µM (top dose mostly 9.22 µM), for the others: at the highest dose activation, most hits filed as activators | 320,000 compounds, 2.4% hits | Huh7 NPC1 promoter luciferase reporter, 24 h; also: % of control where 0% means no effect; nearly all actives have a fitted effect of over 60% in size
#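 Luminescence from an NPC1 promoter-driven luciferase reporter in stably transfected Huh7 cells was measured after 24 h compound treatment at 37 °C, followed by 10 min ambient incubation with luciferase detection reagent.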
# Rab9 prom act: qHTS Assay for Rab9 Promoter Activators; Huh7 Rab9 promoter-luciferase reporter, luminescence, 24 h; Potency, µM (series often up to 9.22 µM), inactives show top-dose activation, negative = inhibition, actives largely listed as activators; 320,000 compounds, 2.8% hits; also: % of control where 0% means no effect; nearly all actives have a fitted effect of over 60% in size
#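 Rab9 promoter-driven luciferase in stably transfected Huh7 cells; 1500 cells/well rested 2 h, exposed to compound in DMSO for 24 h at 37 °C, 5% CO2. Luminescence read 10 min after adding luciferase reagent at ambient temperature.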
# ELG1 DNA repair: qHTS screen for small molecules that inhibit ELG1-dependent DNA repair in human embryonic kidney (HEK293T) cells expressing luciferase-tagged ELG1. HEK293T ELG1-luciferase reporter, luminescence, 16 h; DNA damage induced by 5-fluorouridine. Potency, µM (titrated, usually from 46.1 µM), without a hit: at the highest dose activity change, negative = inhibition, actives largely listed as inhibitors. 330,000 compounds, 2.3% hits; also: % is scaled to controls: 0 for no effect and ±100 for the full control effect; nearly all actives have a fitted effect of over 55% in size
#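 Luminescence from the luciferase reporter, measured 30 min after ONE-Glo reagent at room temperature, was the read-out. Beforehand, 2,000 cells per well were exposed for 16 hr at 37 °C to 5-fluorouridine together with compound or vehicle.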
# FLuc modulator: qHTS profiling assay for firefly luciferase inhibitor/activator using purifed enzyme and Km concentrations of substrates (counterscreen for miR-21 project); Luciferin 4-monooxygenase (Photinus pyralis), P08659; purified FLuc, Km substrates, luminescence inhibition; Potency, µM (doses to about 57.5 µM), for inactives: top-dose activity change, negative = inhibition, actives largely listed as inhibitors; 360,000 compounds, 6.9% hits; AID 588342, 2011;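 also: plate controls were vehicle for no effect and reference inhibitor for full effect; nearly all actives have a fitted effect of over 55% in size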
# Target sequence (P08659 whole entry, looked up): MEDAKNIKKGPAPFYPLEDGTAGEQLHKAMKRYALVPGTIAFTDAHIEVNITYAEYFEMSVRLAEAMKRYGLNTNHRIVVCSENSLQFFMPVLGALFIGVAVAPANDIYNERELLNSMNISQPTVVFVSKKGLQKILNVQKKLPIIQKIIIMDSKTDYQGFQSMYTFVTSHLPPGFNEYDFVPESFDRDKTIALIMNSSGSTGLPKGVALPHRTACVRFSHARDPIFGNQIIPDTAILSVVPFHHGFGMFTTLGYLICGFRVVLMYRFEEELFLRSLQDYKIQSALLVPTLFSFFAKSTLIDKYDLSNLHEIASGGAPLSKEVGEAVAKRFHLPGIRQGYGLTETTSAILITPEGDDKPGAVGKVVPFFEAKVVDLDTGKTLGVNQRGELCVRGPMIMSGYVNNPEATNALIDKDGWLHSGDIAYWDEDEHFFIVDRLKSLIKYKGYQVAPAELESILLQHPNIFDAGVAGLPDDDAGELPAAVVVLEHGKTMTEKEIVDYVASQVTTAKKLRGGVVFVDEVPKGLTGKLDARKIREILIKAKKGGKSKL
#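 Purified P. pyralis luciferase (10nM final) with 10uM D-luciferin and 10uM ATP (Km levels) in 50mM Tris acetate pH 7.5, 10mM Mg acetate, 0.01% Tween-20, 0.05% BSA; qHTS 6-point titration, ~60 µM downward; luminescence read.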
# ELG1 genotoxic: qHTS screen for small molecules that induce genotoxicity in human embryonic kidney (HEK293T) cells expressing luciferase-tagged ELG1; Potency, µM (highest dose often 46 µM), for the others: at the top dose activity change, positive = activation, hits mostly activators; 330,000 compounds, 1.3% hits; HEK293T ELG1-luciferase reporter, luminescence, 16 h; also: % of control where 0% means no effect; nearly all actives have a fitted effect of over 60% in size
#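 ELG1-luciferase HEK293T cells, 2,000/well; compound pinned in; 16 hr, 37 °C, 5% CO2; ONE-Glo, 30 min RT; luminescence on CCD imager.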
# * hit, by the source's call; ? = inconclusive; . = no result shown; [ ] = another dose, or the depositor's remark. The list is not random: actives were taken first. Their share in the collection is about 9.3%. Calls follow the shape of the dose curve; as a rule, active = well fitted curve in the direction sought with a large enough effect; inconclusive = small, poorly fitted or top-dose-only effect, or another doubt; inactive = no such curve, though single readings can be large; an effect the other way counts as inactive or inconclusive. Potency is read from the fitted curve at half-maximal effect.
SMILES,SMN2 splice up,NPC1 promoter act,Rab9 prom act,ELG1 DNA repair,FLuc modulator,ELG1 genotoxic
CCOC(=O)CNc1c(-c2ccc(OC)cc2)nc2ccc(Cl)cn12,?,4%,0%,?,8.5µM*,?
O=C(COC(=O)c1ccc(O)cc1O)NC12CC3CC(CC(C3)C1)C2,.,18%,23%,?,?,-1%
Cc1ccc(OCCNC(=O)c2cccc(C)c2)cc1,.,16%,5%,0%,1%,3%
CN(C)S(=O)(=O)NCCNc1ccc(C(F)(F)F)cc1[N+](=O)[O-],6%,-4%,2%,-6%,19µM*,3%
Cc1ccc(-c2cnn(-c3cccc([N+](=O)[O-])c3)c2N)cc1,29%,2.2µM*,3.2µM*,?,12µM*,?
CSc1ccc(CN(C)C(=O)C2CCN(C(=O)Nc3ccccc3)CC2)cc1,.,0%,-11%,?,.,-7%
c1cnc2c(OCc3nc4ccccc4[nH]3)cccc2c1,11µM*,4µM*,2.2µM*,?,9.5µM*,?
CCN(CC)C(=O)c1sc(NC(=O)c2c(OC)cccc2OC)c(C#N)c1C,15%,0%,-1%,1%,-16%,0%
COCCN(C(=O)Nc1ccc(OC)cc1OC)C1CCN(C(C)C)CC1,16%,-4%,2%,-9%,0%,0%
COc1ccc2nc(NCCCNC(=O)c3cc(OC)c(OC)c(OC)c3)c(C#N)cc2c1,-3%,-3%,2%,16µM*,-2%,-7%
Cc1cc(=O)oc(C)c1C(=O)OCC(=O)c1ccc(Br)cc1,-18%,1%,12%,0%,9.5µM*,-1%
COC(=O)COc1ccc(S(=O)(=O)NC2CCCCCC2)cc1,-2%,0%,-2%,0%,4%,-4%
COC(=O)c1ccc(C(NC(=O)OCc2ccccc2)/C(F)=C/[C@@H](C)C(=O)NCc2ccc(OC)c(OC)c2)cc1 (stereo partly specified),-91%,-8%,-4%,18µM*,-1%,2%
COc1ccccc1Nc1nc2ccccc2n2cnnc12,.,10%,0%,0%,?,-1%
CCCc1ccc(OCc2ccc(C(=O)O)o2)c(OC)c1,2.5µM*,0.45µM*,0.32µM*,?,4.8µM*,?
COc1ccc(C(=O)NC2CCN(S(=O)(=O)c3ccccc3F)CC2)cc1,.,-3%,1%,-14%,7%,-7%
CCOC(=O)CC1CCCCN1C(=O)CCCn1nnnc1CN1CCOCC1 (stereo unspecified),.,-1%,6%,26%,-1%,0%
Cc1cc(C)nc(N/C(=N/S(=O)(=O)Cc2ccccc2)Nc2ccccc2)n1,-11%,-5%,-5%,?,-1%,-3%
CCOc1ccc(-c2ccc(SCc3ccccn3)nn2)cc1,16%,?,?,5%,13µM*,-7%
c1ccc(C2Nc3ccccc3-c3nc4ccccc4n32)nc1 (stereo unspecified),-8%,-6%,-1%,-8%,?,2%
CCOc1ccc(OCc2cccc(C(=O)N3CCOCC3)c2)cc1,0.35µM*,0.089µM*,0.089µM*,?,0.3µM*,0.13µM*
CCOC(=O)c1ccc(NC(=S)Nc2cccc(C)n2)cc1,-18%,-4%,-6%,8%,-2%,9%
O=C(O)/C=C/c1cn(-c2ccccc2)nc1-c1ccc(-c2ccc([N+](=O)[O-])cc2)o1,.,-3%,-1%,-12%,9.5µM*,0%
Cc1ccc2nc(-c3ccccc3)c(NC(=O)c3ccco3)n2c1,-12%,-2%,-1%,15%,-13%,0%
NC(=O)c1cn(-c2ccccc2)nc1-c1cc2ccccc2oc1=O,-6%,-1%,-4%,0%,3%,2%
SMILES,SMN2 splice up,NPC1 promoter act,Rab9 prom act,ELG1 DNA repair,FLuc modulator,ELG1 genotoxic
Cc1nc2sc(C(=O)c3ccccc3)c(N)c2c(C)c1C,1%,9%,29%,6%,?,11%
C/C(=N\Nc1nc(C)cc(-c2ccccc2)n1)c1cccc(N)c1,.,25%,0%,?,3.4µM*,-4%
O=C(CS(=O)(=O)c1ccc(Cl)cc1)Nc1nc2ccc(Br)cc2s1,.,.,.,.,-5%,.
CSc1ccc(/C=N/n2c(Cc3ccc(Br)cc3)n[nH]c2=S)cc1,-2%,-3%,-2%,-19%,?,1%
C=CCn1c(=NC(=O)c2ccco2)sc2cc(C(=O)OCC)ccc21,-8%,12%,-1%,24%,-1%,9%
COC(=O)c1ccccc1NC(=S)N1CCC(N2CCCCC2)CC1,-30%,-3%,-7%,3%,-1%,4%
O=C(NC1CCS(=O)(=O)C1)c1ccc(-c2ccc(Br)cc2)o1 (stereo unspecified),-32%,5%,5%,2%,?,5%
CC(C)c1ccc(-n2cnn(-c3ncccc3[N+](=O)[O-])c2=O)cc1,7.9µM*,1.1µM*,0.89µM*,?,3µM*,2.3µM*
N/C(=N\OC(=O)c1cccc(Br)c1)c1ccc([N+](=O)[O-])cc1,.,-1%,0%,24%,?,2%
Cc1ccc(Cl)cc1N1CCN(C(=O)c2ccc(NC(=O)c3nsc4ccccc34)cc2)CC1,.,.,.,.,6µM*,.
Cc1ccc(C(=O)NC2CCN(CC(=O)Nc3ccccc3Cl)CC2)cc1,.,2%,3%,7%,-16%,4%
CN(C)CCNc1ncnc2c1cnn2-c1ccc(Cl)cc1,26%,16%,?,?,7.6µM*,21µM*
CN(C)c1ccc(C#Cc2ccc3cc(CCCO)oc(=O)c3c2)cc1,.,2.8µM*,1%,?,1.7µM*,?
Cc1ccc(NNC(=O)c2snnc2C)cc1Cl,.,9%,0%,?,-11%,4%
O=c1c2cccnc2[nH]c(=S)n1CCCN1CCN(c2ccc(F)cc2)CC1,7.9µM*,1%,0%,19%,-1%,10%
Cc1ccc2nc(NC(=O)COC(=O)c3ccccn3)sc2c1,?,?,?,?,15µM*,0%
CCCc1ccc(OCc2ccc(C(=O)OC)o2)c(OC)c1,?,1.4µM*,1.8µM*,?,15µM*,10µM*
CCNC(=S)N/N=C/c1cn(Cc2ccc(F)cc2)c2ccccc12,-41%,3%,-1%,-14%,5%,0%
COc1ccccc1NC(=O)CSc1nnc(CCNC(=O)c2ccc(C)cc2)n1C,.,9%,25%,?,15µM*,6%
CCN(CC)S(=O)(=O)c1ccc(NC(=O)C2CCCN(C(=O)c3ccc(Cl)cc3)C2)cc1 (stereo unspecified),-31%,-5%,0%,18µM*,8%,-4%
Cc1ccc(NC(=O)Nc2ccc(F)cc2)nc1,25µM*,?,4µM*,?,11µM*,8%

# Screens deposited in PubChem BioAssay by National Center for Advancing Translational Sciences (NCATS).
